Results filed as inconclusive are left out. Calls of active or inactive are those of the source. Unless noted, the call rests on the fitted dose curve; in most records, active means well fitted inhibition curve with a large enough effect; inconclusive means small, poorly fitted or top-dose-only effect; inactive means flat fitted curve, though single readings scatter.
How the values were obtained:
CP250 = experiment: qHTS profiling for inhibitors of Plasmodium falciparum proliferation (AID 504749);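 further: 0% = DMSO vehicle and full inhibition = artemisinin control; nearly all actives have a fitted effect of over 60% in size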; details: P. falciparum in erythrocytes, SYBR Green DNA, 72 h; series mostly up to 28.7 µM
In short: (§1)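 Three-day growth assay of blood-stage parasites in erythrocytes (0.3% parasitemia, 2.5% hematocrit) at 37 C, 5% CO2, quantified by SYBR Green DNA staining after overnight detergent lysis.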

CP252 = experiment: as above; details: P. falciparum in erythrocytes, SYBR Green DNA, 72 h; series mostly up to 28.7 µM
In short: as §1

CP256 = experiment: as above; details: P. falciparum in erythrocytes, SYBR Green DNA, 72 h; series mostly up to 28.7 µM
In short: as §1

CP260 = experiment: as above; details: P. falciparum in erythrocytes, SYBR Green DNA, 72 h; series mostly up to 28.7 µM
In short: as §1

CP262 = experiment: as above; details: P. falciparum in erythrocytes, SYBR Green DNA, 72 h; series mostly up to 28.7 µM
In short: as §1

CP265 = experiment: as above; details: P. falciparum in erythrocytes, SYBR Green DNA, 72 h; series mostly up to 28.7 µM
In short: as §1

CP266 = experiment: as above; details: P. falciparum in erythrocytes, SYBR Green DNA, 72 h; series mostly up to 28.7 µM
In short: as §1

CP268 = experiment: as above; details: P. falciparum in erythrocytes, SYBR Green DNA, 72 h; series mostly up to 28.7 µM
In short: as §1

CP269 = experiment: as above; details: P. falciparum in erythrocytes, SYBR Green DNA, 72 h; series mostly up to 28.7 µM
In short: as §1

CP286 = experiment: as above; details: P. falciparum in erythrocytes, SYBR Green DNA, 72 h; series mostly up to 28.7 µM
In short: as §1

CP291 = experiment: as above; details: P. falciparum in erythrocytes, SYBR Green DNA, 72 h; series mostly up to 28.7 µM
In short: as §1

CP297 = experiment: as above; details: P. falciparum in erythrocytes, SYBR Green DNA, 72 h; series mostly up to 28.7 µM
In short: as §1

CP305 = experiment: as above; details: P. falciparum in erythrocytes, SYBR Green DNA, 72 h; series mostly up to 28.7 µM
In short: as §1

CP315 = experiment: as above; details: P. falciparum in erythrocytes, SYBR Green DNA, 72 h; series mostly up to 28.7 µM
In short: as §1

CP325 = experiment: as above; details: P. falciparum in erythrocytes, SYBR Green DNA, 72 h; series mostly up to 28.7 µM
In short: as §1

CP329 = experiment: as above; details: P. falciparum in erythrocytes, SYBR Green DNA, 72 h; series mostly up to 28.7 µM
In short: as §1

DIV14 = experiment: as above; details: P. falciparum in erythrocytes, SYBR Green DNA, 72 h; series mostly up to 28.7 µM
In short: as §1

DIV30 = experiment: as above; details: P. falciparum in erythrocytes, SYBR Green DNA, 72 h; series mostly up to 28.7 µM
In short: as §1

Dd2 = experiment: as above; details: P. falciparum in erythrocytes, SYBR Green DNA, 72 h; series mostly up to 28.7 µM
In short: as §1

ECU = experiment: as above; details: P. falciparum in erythrocytes, SYBR Green DNA, 72 h; series mostly up to 28.7 µM
In short: as §1

FAB9 = experiment: as above; details: P. falciparum in erythrocytes, SYBR Green DNA, 72 h; series mostly up to 28.7 µM
In short: as §1

GB4 = experiment: as above; details: P. falciparum in erythrocytes, SYBR Green DNA, 72 h; series mostly up to 28.7 µM
In short: as §1

HB3 = experiment: as above; details: P. falciparum in erythrocytes, SYBR Green DNA, 72 h; series mostly up to 28.7 µM
In short: as §1

ICS = experiment: as above; details: P. falciparum in erythrocytes, SYBR Green DNA, 72 h; series mostly up to 28.7 µM
In short: as §1

JCK = experiment: as above; details: P. falciparum in erythrocytes, SYBR Green DNA, 72 h; series mostly up to 28.7 µM
In short: as §1

N140 = experiment: as above; details: P. falciparum in erythrocytes, SYBR Green DNA, 72 h; series mostly up to 28.7 µM
In short: as §1

P93_24 = experiment: as above; details: P. falciparum in erythrocytes, SYBR Green DNA, 72 h; series mostly up to 28.7 µM
In short: as §1

P94_40 = experiment: as above; details: P. falciparum in erythrocytes, SYBR Green DNA, 72 h; series mostly up to 28.7 µM
In short: as §1

PAD = experiment: as above; details: P. falciparum in erythrocytes, SYBR Green DNA, 72 h; series mostly up to 28.7 µM
In short: as §1

PC15 = experiment: as above; details: P. falciparum in erythrocytes, SYBR Green DNA, 72 h; series mostly up to 28.7 µM
In short: as §1

PC26 = experiment: as above; details: P. falciparum in erythrocytes, SYBR Green DNA, 72 h; series mostly up to 28.7 µM
In short: as §1

PC49 = experiment: as above; details: P. falciparum in erythrocytes, SYBR Green DNA, 72 h; series mostly up to 28.7 µM
In short: as §1

SC27B = experiment: as above; details: P. falciparum in erythrocytes, SYBR Green DNA, 72 h; series mostly up to 28.7 µM
In short: as §1

TAB109 = experiment: as above; details: P. falciparum in erythrocytes, SYBR Green DNA, 72 h; series mostly up to 28.7 µM
In short: as §1

TAB113 = experiment: as above; details: P. falciparum in erythrocytes, SYBR Green DNA, 72 h; series mostly up to 28.7 µM
In short: as §1

TAB165 = experiment: as above; details: P. falciparum in erythrocytes, SYBR Green DNA, 72 h; series mostly up to 28.7 µM
In short: as §1

W2 = experiment: as above; details: P. falciparum in erythrocytes, SYBR Green DNA, 72 h; series mostly up to 28.7 µM
In short: as §1

[1] = molecular target: Nuclear receptor subfamily 1 group I member 2 (Rattus norvegicus) (UniProt Q9R1A7); experiment: qHTS assay for small molecule activators of the rat pregnane X receptor (rPXR) signaling pathway (AID 651751; call rule not given here; further: 0% is about no effect); details: rPXR reporter cells, luciferase (One-Glo), 24 h
[2] = qHTS assay for small molecule activators of the human pregnane X receptor (PXR) signaling pathway (AID 720659; call rule not given here; further: 0% is about no effect)

Chain of Nuclear receptor subfamily 1 group I member 2 (Rattus norvegicus) (Q9R1A7 whole entry, looked up): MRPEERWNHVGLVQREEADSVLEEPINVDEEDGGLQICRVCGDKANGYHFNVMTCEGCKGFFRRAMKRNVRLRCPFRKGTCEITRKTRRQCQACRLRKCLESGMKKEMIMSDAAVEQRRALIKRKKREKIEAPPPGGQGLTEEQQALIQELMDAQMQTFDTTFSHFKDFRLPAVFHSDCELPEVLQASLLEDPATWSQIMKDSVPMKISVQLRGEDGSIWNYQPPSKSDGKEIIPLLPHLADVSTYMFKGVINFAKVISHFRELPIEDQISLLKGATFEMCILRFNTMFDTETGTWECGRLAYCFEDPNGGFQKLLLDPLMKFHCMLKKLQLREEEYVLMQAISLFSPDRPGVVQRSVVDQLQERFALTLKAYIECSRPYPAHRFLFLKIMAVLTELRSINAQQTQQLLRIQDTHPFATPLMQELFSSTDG

C[C@@H]1[C@H](O)[C@@H](C)/C=C/C=C/C=C/C=C/C=C/C=C/C=C/[C@H](O[C@@H]2O[C@H](C)[C@@H](O)[C@H](N)[C@@H]2O)C[C@@H]2O[C@](O)(C[C@@H](O)C[C@@H](O)[C@H](O)CC[C@@H](O)C[C@@H](O)CC(=O)O[C@H]1C)C[C@H](O)[C@H]2C(=O)O
inactive: Potency (CP250) | Potency (CP252) | Potency (CP256) | Potency (CP260) | Potency (CP262) | Potency (CP265) | Potency (CP266) | Potency (CP268) | Potency (CP269) | Potency (CP286) | Potency (CP291) | Potency (CP297) | Potency (CP305) | Potency (CP315) | Potency (CP325) | Potency (CP329) | Potency (DIV14) | Potency (DIV30) | Potency (Dd2) | Potency (ECU) | Potency (FAB9) | Potency (GB4) | Potency (HB3) | Potency (ICS) | Potency (JCK) | Potency (N140) | Potency (P93_24) | Potency (P94_40) | Potency (PAD) | Potency (PC15) | Potency (PC26) | Potency (PC49) | Potency (SC27B) | Potency (TAB109) | Potency (TAB113) | Potency (TAB165) | Potency (W2) | max response [1] -0.988% | outcome [2]
